Source: PubChem BioAssay AID449762 (Southern Research Specialized Biocontainment Screening …, 2010)
The campaign covered roughly 330,000 compounds. About 1,900 (0.58%) were called active. About 4% were inconclusive and are not listed. The list is a sample of the results. Measured potencies and affinities stand elsewhere. Unmarked numbers belong to inactive results. No stated cut-off is given here; in the data, inconclusive means inhibition above about 70% without an active follow-up result; inactive means below that.

Test: M. tuberculosis growth inhibition, HTS (AID 449762);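 further: bacterial growth assessed after seven days of incubation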
Details: M. tuberculosis H37Rv growth inhibition, 7H9 media; at 25 µM; active compounds read high

Structure (SMILES) | inhibition
CN(c1ccccc1)S(=O)(=O)c1ccc(Cl)c(C(=O)NCc2ccccc2CN2CCCC2)c1 | -5.7%
O=C(NCc1ccccc1CN1CCCC1)c1cccc(S(=O)(=O)N2CCCC2)c1 | -11.2%
CC1CCCCC1NC(=O)c1cc(=O)[nH]c2ccccc12 (stereo unspecified) | -4.11%
CC1CCCCC1NC(=O)c1ccc2c(c1)OCCO2 (stereo unspecified) | 8.58%
Cc1ccc(C(OC(=O)c2ccco2)C(=O)NCc2cccs2)cc1 (stereo unspecified) | 3.55%
O=C(O)c1cccc(NC(=S)NC(=O)c2ccc(-c3ccc(Cl)cc3)o2)c1 | 1.13%
Cc1cc2ncn(C(=O)c3ccc4c(c3)OCO4)c2cc1C | 6.27%
Cc1cccc(C(=O)Nc2ccc(S(=O)(=O)N3CCOCC3)cc2)c1[N+](=O)[O-] | 6.13%
COc1ccccc1-c1nnc(Nc2nc3c(OC)cccc3s2)o1 | 6.89%
COc1cccc2sc(Nc3nnc(-c4ccccc4Cl)o3)nc12 | 46.2%
COc1cccc(CN2CCN(Cc3cc4ccccc4o3)CC2CCO)c1 (stereo unspecified) | -6.38%
CC(C)OCCCn1c(-c2ccc(Br)cc2)c[nH]c1=S | 8.53%
COc1ccc(OC)c(-n2c(-c3cccc(O)c3)n[nH]c2=S)c1 | 2.31%
CCN(CC)C(=O)c1cc2cc([N+](=O)[O-])ccc2s1 | 6.23%
CCN(CC)C(=O)c1ccc(Oc2ccc([N+](=O)[O-])cc2Cl)cc1 | 4.15%
O=C(COc1ccc(Br)cc1)N1CCc2ccccc2C1 | 1.78%
CC(C)C(NC(=O)c1c(F)cccc1F)C(=O)N1CCN(c2ccccc2F)CC1 (stereo unspecified) | 5.13%
O=C(O)c1ccc(N=N/C(=N\Nc2ccc(C(=O)O)cc2)c2ccccc2)cc1 | 11.8%
O=C(/C(=N\Nc1ccc(Br)cc1)Sc1nnnn1-c1ccccc1)c1ccccc1 | 2.41%
O=C(Cc1n[nH]c(=O)c2ccccc12)Nc1cccc(S(=O)(=O)N2CCCCCC2)c1 | 34.4%
c1ccc(Cn2nnc3c(N4CCCC4)ncnc32)cc1 | 1.78%
c1ccc(Cn2nnc3c(N4CCc5ccccc54)ncnc32)cc1 | -4.04%
CC(c1ccccc1)n1cnc2ccccc2c1=O (stereo unspecified) | 3.81%
CCOC(=O)Cn1c(C(C)=O)nc2ccccc21 | -5.86%
CCOc1ccc2nc(SC3CC(=O)N(c4ccc(OC)cc4OC)C3=O)sc2c1 (stereo unspecified) | 37.3%
COc1cccc(COC(=O)Nc2ccccc2F)c1 | 4.89%
